The structures appear in SMILES notation. Among all 39,000 compounds or so, about 3,300 (8.5%) were called active. The sample holds actives, similar compounds and a random draw of the others, so the mix is not that of the screen.

The test relates to HepG2. As to the kind of experiment: cytotoxicity call (relative viability < 0.9). Conditions: 10 µM.
Consider `C[C@H](CO)N1C[C@H](C)[C@@H](CN(C)S(C)(=O)=O)Oc2ccc(NS(=O)(=O)c3ccc(F)cc3)cc2C1=O`, for which the cytotoxicity call is “inactive”.
The result for `Cc1noc(C)c1NC(=O)N[C@@H]1CC[C@H](CC(=O)NCCCN(C)C)O[C@@H]1CO` reads “inactive”.
On to `C[C@H](CO)N1C[C@H](C)[C@H](CN(C)S(=O)(=O)c2ccc(F)cc2)OCCCC[C@H](C)Oc2ccc(NC(=O)C3CCCCC3)cc2C1=O`, for which the cytotoxicity call was “inactive”.
`O=C(NO)c1cccc(C(=O)N/N=C/c2cc(I)cc(I)c2O)c1`: the cytotoxicity call is “inactive”.
The result for `COc1ccc(CNC(=O)c2cc3c(c(-c4cccc(-c5ccc(C#N)cc5)c4)n2)[C@H](CCO)N([S@@](=O)C(C)(C)C)C3)cc1` reads “inactive”; that for `Cc1ccc(S(=O)(=O)N(C)C[C@H]2Oc3ccc(NC(=O)CCCN(C)C)cc3C(=O)N([C@@H](C)CO)C[C@@H]2C)cc1`, “inactive”.
The result for `C[C@H](CO)N1C[C@H](C)[C@H](CN(C)S(=O)(=O)c2cn(C)cn2)Oc2cc(C3=CCCCC3)ccc2S1(=O)=O` reads “inactive”.
Take `C[C@@H]1CN([C@H](C)CO)C(=O)c2cc(NC(=O)Nc3ccc(F)cc3)ccc2O[C@@H](C)CCCCO[C@H]1CN(C)Cc1ccc(C(F)(F)F)cc1`: the cytotoxicity call is “active”.
The result for `COc1cc2c(cc1OC)C1C(=O)c3ccc4c(c3OC1CO2)C=CC(C)(C)O4` (stereo unspecified) reads “active”; that for `C[C@@H]1CCCCO[C@@H](CN(C)C(=O)Nc2ccc3c(c2)OCO3)[C@H](C)CN([C@H](C)CO)C(=O)c2cc(NC(=O)NC3CCCCC3)ccc2O1`, “inactive”; that for `CO[C@H]1CN(C)C(=O)c2cc(NC(=O)C3CC3)ccc2OC[C@H](C)N(C(=O)Cc2ccccn2)C[C@H]1C`, “inactive”.
The result for `O=C(C[C@H]1C=C[C@@H](NC(=O)CN2CCOCC2)[C@H](CO)O1)NCCc1ccccc1` reads “inactive”; that for `C[C@@H]1CN([C@@H](C)CO)C(=O)c2cc(NC(=O)Nc3cccc4ccccc34)ccc2O[C@@H](C)CCCCO[C@@H]1CN(C)S(=O)(=O)c1ccc(F)cc1`, “inactive”; that for `CC[C@H](C(=O)O)N1CCCC1`, “inactive”.
With `C[C@@H]1CCCCO[C@@H](CN(C)Cc2ccc(C(F)(F)F)cc2)[C@H](C)CN([C@H](C)CO)C(=O)c2cc(NC(=O)CCC(F)(F)F)ccc2O1`, the cytotoxicity call is “inactive”.
As to `COc1ccc(S(=O)(=O)N(C)C[C@H]2OCCCC[C@H](C)Oc3ccc(NC(=O)Nc4c(C)noc4C)cc3C(=O)N([C@@H](C)CO)C[C@@H]2C)cc1`, the cytotoxicity call was “active”.
As for `c1ccc(-c2nn(-c3ccccc3)c3c2cnc2ccccc23)cc1`, the cytotoxicity call was “active”.
Then `C[C@@H]1CN([C@@H](C)CO)C(=O)c2cccc(NC(=O)Nc3ccc(C(F)(F)F)cc3)c2O[C@H]1CN(C)Cc1ccc2c(c1)OCO2`, with “inactive”; and `C[C@@H]1CN([C@H](C)CO)C(=O)c2cc(NC(=O)Nc3ccc(F)cc3)ccc2O[C@H]1CN(C)C(=O)Nc1ccc(C(F)(F)F)cc1`, with “inactive”; and `COc1ccc(CCNC(=O)[C@@H]2c3ccccc3C(=O)N(CC34CC5CC(CC(C5)C3)C4)[C@H]2c2ccc(CO)cc2)cc1`, with “inactive”.
Then `C[C@@H]1CCCCO[C@@H](CN(C)S(=O)(=O)c2ccc(Cl)cc2)[C@@H](C)CN([C@@H](C)CO)C(=O)c2cc(NC(=O)c3ccncc3)ccc2O1`, with “inactive”.
The result for `Cc1n[nH]c(NCc2ccco2)nc1=O` reads “inactive”; that for `C[C@@H]1CCCCO[C@@H](CN(C)S(=O)(=O)c2ccc(F)cc2)[C@H](C)CN([C@@H](C)CO)C(=O)c2cc(NC(=O)Nc3ccc(F)cc3)ccc2O1`, “inactive”; that for `C[C@H](CO)N1C[C@H](C)[C@H](CN(C)C(=O)c2ccc3c(c2)OCO3)Oc2ncc(C3=CCCC3)cc2C1=O`, “inactive”.
As for `Cc1ccc(C(=O)N2c3ccccc3Sc3ccccc32)cc1`, the cytotoxicity call is “inactive”.
The result for `O=C(NC(CO)C(O)c1ccc([N+](=O)[O-])cc1)C(Cl)Cl` (stereo unspecified) reads “active”.
The result for `CS(=O)(=O)O.CSc1ccc2c(c1)C(N1CCN(C)CC1)Cc1ccccc1S2` (stereo unspecified) reads “active”.
For `C[C@@H]1CCCCO[C@H](CN(C)C(=O)Cc2ccccc2)[C@H](C)CN([C@@H](C)CO)C(=O)c2cc(NC(=O)c3ccccc3)ccc2O1`, the cytotoxicity call was “inactive”.
Take `C[C@@H]1CN([C@@H](C)CO)C(=O)c2cc(NS(=O)(=O)c3ccc(Cl)cc3)ccc2O[C@@H]1CN(C)Cc1ccc(Oc2ccccc2)cc1`: the cytotoxicity call is “active”.
Take `C[C@H](CO)N1C[C@H](C)[C@H](CN(C)C(=O)Nc2ccc3c(c2)OCO3)Oc2ccc(NC(=O)Nc3ccc(C(F)(F)F)cc3)cc2CC1=O`: the cytotoxicity call was “inactive”.
Regarding `C[C@@H]1CCCCO[C@@H](CN(C)Cc2ccc3c(c2)OCO3)[C@@H](C)CN([C@H](C)CO)C(=O)c2cc(NS(=O)(=O)c3ccc(F)cc3)ccc2O1`, the cytotoxicity call was “active”.
Regarding `c1ccc(-c2cc(-c3ccccc3)n(-c3ccccc3)n2)cc1`, the cytotoxicity call was “inactive”.
The result for `C[C@@H]1CN([C@H](C)CO)C(=O)c2cc(NC(=O)Cc3ccccc3)ccc2O[C@@H](C)CCCCO[C@H]1CN(C)C(=O)Nc1ccc2c(c1)OCO2` reads “inactive”; that for `C[C@@H]1CCCCO[C@H](CN(C)S(=O)(=O)c2ccccc2)[C@@H](C)CN([C@H](C)CO)C(=O)c2cc(NC(=O)NC3CCCCC3)ccc2O1`, “inactive”; that for `C[C@@H]1CCCCO[C@@H](CN(C)CC2CCCCC2)[C@@H](C)CN([C@@H](C)CO)C(=O)c2cc(NC(=O)Nc3ccc4c(c3)OCO4)ccc2O1`, “active”.
Then `Cc1ccc(S(=O)(=O)Nc2ccc3c(c2)C(=O)N([C@H](C)CO)C[C@H](C)[C@H](CN(C)Cc2ccc4c(c2)OCO4)OCCCC[C@H](C)O3)cc1`, with “active”; and `COc1ccc(NC(=O)Nc2ccc3c(c2)CC(=O)N([C@@H](C)CO)C[C@H](C)[C@H](CN(C)Cc2ccc(Oc4ccccc4)cc2)O3)cc1`, with “active”; and `C=CCC[C@@H](Cc1ccc(F)cc1)C(=O)OC[C@H](Cc1c[nH]c2ccccc12)NC(=O)[C@@H](CC=C)CC(=O)N(CCO)Cc1ccccc1`, with “inactive”.
Then `C[C@H](CO)N1C[C@H](C)[C@@H](CN(C)S(=O)(=O)c2ccc(F)cc2)Oc2ccc(NC(=O)CCCN(C)C)cc2CC1=O`, with “inactive”.
In the case of `c1ccc(Oc2ccccc2)cc1`, the cytotoxicity call is “inactive”.
Then `NCC[C@H]1CC[C@H](NC(=O)C2CCC2)[C@@H](CO)O1`, with “inactive”; and `C[C@H]1CN([C@@H](C)CO)C(=O)CCCn2nncc2CO[C@@H]1CN(C)C(=O)C1CC1`, with “inactive”.
The result for `C[C@@H]1CN([C@@H](C)CO)C(=O)c2cc(NC(=O)Nc3cccc4ccccc34)ccc2O[C@@H](C)CCCCO[C@H]1CN(C)Cc1ccc(C(F)(F)F)cc1` reads “inactive”; that for `C[C@@H]1CN([C@@H](C)CO)S(=O)(=O)c2ccc(C#CC3CC3)cc2O[C@H]1CN(C)C(=O)c1cccc(F)c1`, “inactive”.
Consider `C[C@H]1CN([C@@H](C)CO)C(=O)CCCn2cc(nn2)CO[C@H]1CN(C)S(=O)(=O)c1ccccc1C#N`, for which the cytotoxicity call was “inactive”.
The result for `C[C@@H]1CN([C@H](C)CO)C(=O)Cc2cc(NS(=O)(=O)c3ccc(Cl)cc3)ccc2O[C@H]1CN(C)Cc1ccc(Cl)c(Cl)c1` reads “inactive”; that for `C[C@H]1CN([C@@H](C)CO)C(=O)c2cc(NS(C)(=O)=O)ccc2O[C@H]1CN(C)S(C)(=O)=O`, “inactive”; that for `C[C@@H]1CN([C@@H](C)CO)S(=O)(=O)c2ccc(Br)cc2O[C@@H]1CN(C)CC1CCOCC1`, “inactive”.
Then `Cc1noc(C)c1NC(=O)N(C)C[C@@H]1Oc2c(NS(=O)(=O)c3cn(C)cn3)cccc2C(=O)N([C@H](C)CO)C[C@H]1C`, with “inactive”; and `Cc1ccc(S(=O)(=O)N(C)C[C@H]2Oc3ncc(-c4ccncc4)cc3C(=O)N([C@@H](C)CO)C[C@@H]2C)cc1`, with “inactive”.
With `COc1cccc(NC(=O)N(C)C[C@H]2Oc3ncc(C#Cc4ccncc4)cc3C(=O)N([C@H](C)CO)C[C@@H]2C)c1`, the cytotoxicity call was “inactive”.
Then `C[C@@H]1CN([C@@H](C)CO)S(=O)(=O)c2ccc(C#C[C@@H](C)O)cc2O[C@H]1CN(C)C(=O)c1ccccc1`, with “inactive”; and `COc1ccc(S(=O)(=O)Nc2ccc3c(c2)C(=O)N([C@H](C)CO)C[C@@H](C)[C@@H](CN(C)Cc2ccc(Cl)c(Cl)c2)OCCCC[C@H](C)O3)cc1`, with “inactive”; and `CCS(=O)(=O)N1C[C@]2(CCN(CC2)C(=O)c2cccnc2)c2c(n(c3cc(ccc23)OC)C)[C@@H]1CO`, with “inactive”.
Then `C[C@@H]1CN([C@H](C)CO)C(=O)c2cc(NC(=O)Cc3ccccc3)ccc2O[C@@H](C)CCCCO[C@@H]1CN(C)S(=O)(=O)c1ccc(Cl)cc1`, with “inactive”; and `C[C@@H]1CN([C@@H](C)CO)S(=O)(=O)c2ccc(-c3ccncc3)cc2O[C@@H]1CN(C)Cc1ccc(Oc2ccccc2)cc1`, with “inactive”.
The result for `C[C@@H]1CN([C@H](C)CO)C(=O)c2cc(NS(=O)(=O)c3ccc(F)cc3)ccc2O[C@H]1CN(C)C(=O)Nc1ccc(C(F)(F)F)cc1` reads “inactive”; that for `C[C@H](CO)N1C[C@H](C)[C@H](CN(C)Cc2ccccc2)Oc2c(NC(=O)Nc3ccc(C(F)(F)F)cc3)cccc2C1=O`, “inactive”; that for `O=C(CN1CCOCC1)NCC[C@@H]1CC[C@H](NC(=O)Nc2ccccc2)[C@@H](CO)O1`, “inactive”.
Regarding `CC(C)NC(=O)N(C)C[C@H]1Oc2c(NS(=O)(=O)c3ccccc3)cccc2C(=O)N([C@H](C)CO)C[C@@H]1C`, the cytotoxicity call was “inactive”.
Then `C[C@@H]1CN([C@@H](C)CO)C(=O)c2cc(NC(=O)Cn3cnnn3)ccc2O[C@H]1CN(C)Cc1ccc(C(F)(F)F)cc1`, with “inactive”.
